# Test results from the supplement of paper PMC13380429.
# Unmarked numbers belong to inactive results.
# Tested on: Vero E6 infected with SARS-CoV-2
# Assay: inhibition of SARS-CoV-2 cytopathic effect; higher = more antiviral protection, active = above 15
# Settings: 833.33 nM; 48 h
row,SMILES,inhibition of SARS-CoV-2 cytopathic effect
1,Cc1cc(I)ccc1Nc1c(C(=O)NOCC2CC2)cc(F)c(F)c1F,-0.67%
2,CO[C@H]1C[C@H](O[C@H]2[C@H](C)O[C@@H](O[C@@H]3/C(C)=C/C[C@@H]4C[C@@H](C[C@]5(C=C[C@H](C)[C@@H](C6CCCCC6)O5)O4)OC(=O)[C@@H]4C=C(C)[C@@H](O)[C@H]5OC/C(=C\C=C\[C@@H]3C)[C@]54O)C[C@@H]2OC)O[C@@H](C)[C@@H]1O [doramectin],0.55%
3,Cc1c(N)nc([C@H](CC(N)=O)NC[C@H](N)C(N)=O)nc1C(=O)N[C@H](C(=O)N[C@H](C)[C@@H](O)[C@H](C)C(=O)N[C@H](C(=O)NCCc1nc(-c2nc(C(=O)NCCC[S+](C)C)cs2)cs1)[C@@H](C)O)[C@@H](OC1OC(CO)C(O)C(O)C1OC1OC(CO)C(O)C(OC(N)=O)C1O)c1cnc[nH]1 (stereo not given in full) [bleomycin],-11.3%
4,c1ccc2c(CC3=NCCN3)cccc2c1 [naphazoline],2.24%
5,CC(C)(N)Cc1ccccc1 [phentermine],3.73%
6,FC(F)(F)c1ccc(CNc2ccc(Cc3c[nH]c4ncc(Cl)cc34)cn2)cn1 [pexidartinib],0.96%
7,COc1ccc(-c2oc3c(CC=C(C)C)c(O[C@@H]4O[C@H](CO)[C@@H](O)[C@H](O)[C@H]4O)cc(O)c3c(=O)c2O[C@@H]2O[C@@H](C)[C@H](O)[C@@H](O)[C@H]2O)cc1 [icariin],-0.92%
8,O=C(COc1ccc(Cl)cc1)N1CCN(Cc2ccc3c(c2)OCO3)CC1 [fipexide],1.62%
9,O=C1CC[C@@H](C(=O)N2CSC[C@H]2C(=O)O)N1 [pidotimod],2.73%
10,Cc1ccccc1-n1c(CF)nc2ccc(N)cc2c1=O [afloqualone],-0.49%
11,CN1c2cc3c(cc2N=C(c2ccc(C(=O)O)cc2)c2ccccc21)C(C)(C)CCC3(C)C,0.01%
12,c1coc(CNc2ncnc3[nH]cnc23)c1 [kinetin],3.24%
13,NC(=O)CC[C@H](N)C(=O)O [L-glutamine],0.71%
14,COc1ccc(C(=O)/C(Cc2cc(OC)c(OC)c(OC)c2)=C(\C(=O)O)c2ccc3c(c2)OCO3)cc1,1.73%
15,C[S+](CC[C@H](N)C(=O)O)C[C@H]1O[C@@H](n2cnc3c(N)ncnc32)[C@H](O)[C@@H]1O (stereo not given in full) [ademetionine],-0.06%
16,CCC[C@@]1(CCc2ccccc2)CC(O)=C([C@H](CC)c2cccc(NS(=O)(=O)c3ccc(C(F)(F)F)cn3)c2)C(=O)O1 [tipranavir],0.71%
17,CC(C)(C)CC(C)(C)c1ccc(OCCOCC[N+](C)(C)Cc2ccccc2)cc1 [benzethonium],-9.21%
18,CCC(C)SSc1ncc[nH]1 (stereo not given),2.44%
19,CCN1CCC[C@H]1CNC(=O)c1c(OC)ccc(Br)c1OC [remoxipride],0.51%
20,CC(=C(CCOC(=O)C(C)C)SSC(CCOC(=O)C(C)C)=C(C)N(C=O)Cc1cnc(C)nc1N)N(C=O)Cc1cnc(C)nc1N (stereo in doubt) [sulbutiamine],-4.07%

row,SMILES,inhibition of SARS-CoV-2 cytopathic effect
1,O=C(Oc1cccc2cccnc12)c1ccccc1 [benzoxiquine],-1.05%
2,O=P(O)(NCCCl)NCCCl [palifosfamide],-1.07%
3,O=P(O)(O)CN(CCN(CP(=O)(O)O)CP(=O)(O)O)CP(=O)(O)O,2.43%
4,Clc1ccc(COC(Cn2ccnc2)c2ccc(Cl)cc2Cl)c(Cl)c1 (stereo not given) [miconazole],0.7%
5,CC(C)(O)CC(=O)NCCn1ccc2ncnc(Nc3ccc(Oc4cccc(C(F)(F)F)c4)c(Cl)c3)c21,-7.39%
6,CCOC(=O)[C@@H](N)Cc1ccc(-c2cc(O[C@H](c3ccc(Cl)cc3-n3ccc(C)n3)C(F)(F)F)nc(N)n2)cc1 [telotristat-ethyl],4.77%
7,CC[C@@H](C(N)=O)N1CCCC1=O [levetiracetam],0.56%
8,O=C1NC(c2ccccc2)(c2ccccc2)C(=O)N1COP(=O)(O)O [fosphenytoin],1.24%
9,Cc1cc(-c2cc(OC(=O)c3ccccc3)ccc2Cl)cc2nnc(Nc3ccc(OCCN4CCCC4)cc3)nc12,1.14%
10,CC(C)(C)c1ccc(-c2nc3c(N4CCN(Cc5ccc6nccnc6c5)CC4)cccc3[nH]2)cc1,-0.5%
11,COc1cc2c(Oc3ccc4[nH]c(C)cc4c3F)ccnc2cc1OCC1(N)CC1 [anlotinib],1.39%
12,COc1cc2ncnc(Nc3ccc(F)c(Cl)c3)c2cc1OCCCN1CCOCC1 [gefitinib],-11.2%
13,COc1cccc2c1C(=O)c1c(O)c3c(c(O)c1C2=O)C[C@@](O)(C(=O)CO)C[C@@H]3O[C@H]1C[C@H](N)[C@H](O[C@@H]2CCCCO2)[C@H](C)O1 [pirarubicin],-1.24%
14,CCCCc1ccc(C(N)=O)nc1 [bupicomide],-0.04%
15,Cn1ncnc1[C@H]1c2n[nH]c(=O)c3cc(F)cc(c23)N[C@@H]1c1ccc(F)cc1 [talazoparib],-0.1%
16,CSc1ccc(C(=O)N[C@@H]2CCCC[C@@H]2NC(=O)CNC(=O)c2cc(C(F)(F)F)ccc2NC(=O)NC(C)C)cc1,0.24%
17,NS(=O)(=O)c1ccc(NC(=O)Nc2ccc(F)cc2)cc1,-1.65%
18,CC(C(=O)O)c1ccc(C(=O)c2cccs2)cc1 (stereo not given) [suprofen],-2.28%
19,COC(=O)C1=C(C)NC(C)=C(C(=O)OCC(C)C)C1c1ccccc1[N+](=O)[O-] (stereo not given) [nisoldipine],-0.83%
20,CN1C(=O)N(c2ccc(C#N)c(C(F)(F)F)c2)C(=O)[C@]1(CO)c1ccccc1 [GLPG0492-R-enantiomer],1.61%
